The results in this text go back to PubChem BioAssay.

Assay [1] concerns Human papillomavirus type 1a protein E7 (residues 44-93). Kind of assay: HPV1a E7 fragment binders on microarrays, primary screen, biochemical, small-molecule microarray, residues 44-93, 635 nm fluorescence (AID 1108).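 Also: E7 fragment applied at 1 µg/mL in TBST for 1 h at 4 C; score combines spot fluorescence with its signal to noise ratio.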 To be noted: small-molecule microarray binding, fluorescence 635 nm; higher = more signal.
Assay [2] in a line: modulators of HCV replicon luciferase signal, primary screen, HCV replication inhibitor project, Huh7 cells, luciferase reporter (AID 1109).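 Also: huh7 hepatoma cells harbouring a luciferase neomycin HCV replicon reporter; luciferase luminescence as measure of HCV replicon replication; test concentration not given here.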 To be noted: 48 h, higher = more signal. Background: A replicon is a self-replicating genome or part of one, used to study replication in cells.
In assay [3] the target is Left-right determination factor 2 (Homo sapiens) (UniProt O00292). Kind of assay: LEFTY2 binders on small-molecule microarrays, primary screen, biochemical, small-molecule microarray, 635 nm fluorescence scan (AID 1110). To be noted: LEFTY2 binding, higher = more signal.
Chain of Left-right determination factor 2 (Homo sapiens) (O00292 whole entry, looked up): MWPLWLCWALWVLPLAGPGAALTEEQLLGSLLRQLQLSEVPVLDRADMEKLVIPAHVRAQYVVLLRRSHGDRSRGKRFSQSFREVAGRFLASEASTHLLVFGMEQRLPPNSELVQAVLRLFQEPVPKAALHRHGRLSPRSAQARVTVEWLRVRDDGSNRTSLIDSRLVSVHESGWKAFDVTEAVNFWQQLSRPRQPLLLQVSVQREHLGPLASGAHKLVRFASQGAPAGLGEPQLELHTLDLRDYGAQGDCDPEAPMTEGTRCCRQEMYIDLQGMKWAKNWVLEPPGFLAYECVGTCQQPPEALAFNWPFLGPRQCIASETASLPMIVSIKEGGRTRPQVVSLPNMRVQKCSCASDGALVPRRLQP
In assay [4] the target is Calmodulin-1 (Homo sapiens) (UniProt P0DP23). Kind of assay: CALM1 binders on microarrays, EGTA buffer, profiling panel, biochemical, small-molecule microarray, Cy5-labelled CALM1 (AID 1111).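 Also: labelled calmodulin applied in Tris saline Tween buffer holding calcium plus EGTA and DTT.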 To be noted: Cy5-CALM1 binding fluorescence, higher = more signal.
For assay [5] the target is unchanged. The assay can be described thus: calcium-bound CALM1 binders on microarrays, profiling panel, artefact control for SMM control-protein annotation, biochemical, small-molecule microarray, Cy5-labelled CALM1, plus calcium (AID 1112).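 Also: score merges spot fluorescence with signal to noise from triplicate slides.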 To be noted: Cy5-CALM1 binding fluorescence, higher = more signal.
The nature of assay [6]: small-molecule microarray binders of probe aWnt5a, primary screen, biochemical, biotinylated probe, 635/667 nm fluorescence (AID 1113).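 Also: score merges 667 nm fluorescence intensity with signal-to-noise per printed feature.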 To be noted: higher = more signal.
Assay [7] in a line: small-molecule microarray binders of probe aShh, primary screen, biochemical, biotinylated probe, 635/667 nm fluorescence (AID 1114).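 Also: probe is biotin-labelled aShh protein from a stem cell growth factor screen; measures binding of labelled protein to compounds printed on the slide; score merges feature fluorescence at 667 nm with signal-to-noise.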 To be noted: higher = more signal.
The nature of assay [8]: small-molecule microarray binders of probe aNog, primary screen, biochemical, biotinylated probe, 635/667 nm fluorescence (AID 1115).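 Also: probe is biotinylated aNog protein used at 0.15 µg/mL for 1 h at 4 C; z-score combines 667 nm fluorescence of each spot with its signal to noise.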 To be noted: higher = more signal.
The target of assay [9] is Torsin-1A-interacting protein 1 (Homo sapiens) (UniProt Q5JTV8). Kind of assay: LAP1 binders from COS7 cell lysate, primary screen, small-molecule microarray, 635/667 nm fluorescence (AID 1116). To be noted: COS7-hLAP1 lysate binding, 635 nm fluorescence, higher = more signal.
Chain of Torsin-1A-interacting protein 1 (Homo sapiens) (Q5JTV8 whole entry, looked up): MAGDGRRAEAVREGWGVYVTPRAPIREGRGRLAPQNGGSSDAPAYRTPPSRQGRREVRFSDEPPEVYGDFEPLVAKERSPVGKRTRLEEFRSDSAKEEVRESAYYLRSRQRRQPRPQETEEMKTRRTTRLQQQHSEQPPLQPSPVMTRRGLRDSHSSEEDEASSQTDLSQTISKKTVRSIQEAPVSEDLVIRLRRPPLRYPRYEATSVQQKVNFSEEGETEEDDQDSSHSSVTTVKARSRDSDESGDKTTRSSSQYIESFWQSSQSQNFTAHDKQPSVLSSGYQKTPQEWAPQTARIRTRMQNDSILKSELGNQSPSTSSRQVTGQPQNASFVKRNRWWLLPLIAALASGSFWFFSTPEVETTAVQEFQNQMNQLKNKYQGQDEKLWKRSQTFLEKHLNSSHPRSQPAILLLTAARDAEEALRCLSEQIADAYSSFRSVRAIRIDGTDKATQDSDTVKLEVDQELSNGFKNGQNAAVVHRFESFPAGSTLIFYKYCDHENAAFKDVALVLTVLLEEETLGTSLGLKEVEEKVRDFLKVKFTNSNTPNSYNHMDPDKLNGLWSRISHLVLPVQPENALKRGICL
Assay [10] has as its target Alpha-bungarotoxin (Bungarus multicinctus) (UniProt P60615). The assay can be described thus: alpha-bungarotoxin binders on microarray, profiling panel, artefact control for SMM control protein annotation, biochemical, small-molecule microarray, Alexa647 label, 635/667 nm fluorescence (AID 1117). To be noted: alpha-BTX-A647 binding fluorescence, higher = more signal.
A further assay has as its target Albumin (Bos taurus) (UniProt P02769). Kind of assay: bovine serum albumin binders on microarray, profiling panel, artefact control for SMM control protein annotation, biochemical, small-molecule microarray, Alexa647 label, 635/667 nm fluorescence (AID 1118).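 Also: score merges 667 nm emission intensity and signal-to-noise per printed compound spot.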 To be noted: BSA-A647 binding, fluorescence 635 nm, higher = more signal.
Assay [11] is described as follows: small-molecule microarray binders of probe aXIP, primary screen, biochemical, NeuroSMM set, 635/667 nm fluorescence (AID 1119).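 Also: probe is the protein aXip251-270 applied at 1 µg/mL to compound-printed slides; binding of probe to printed compounds measured as 667 nm fluorescence plus signal to noise.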 To be noted: higher = more signal, called active from +8 up or from −8 down.
Assay [12] can be described thus: small-molecule binders of probe aNOTCH3, primary screen, biochemical, small-molecule microarray, 635/667 nm fluorescence (AID 1120).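 Also: probe is a biotin-tagged antibody raised against NOTCH3 rather than NOTCH3 protein; score merges spot fluorescence near 667 nm with spot signal to noise.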 To be noted: higher = more signal.
Assay [13] is described as follows: small-molecule binders of probe aNOTCH2, primary screen, biochemical, small-molecule microarray, 635/667 nm fluorescence (AID 1121).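 Also: score merges feature fluorescence read at 667 nm with its signal to noise.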 To be noted: higher = more signal.
The target of assay [14] is Carbonic anhydrase 2 (Homo sapiens) (UniProt P00918). The assay can be described thus: CAII small-molecule binders, profiling panel, biochemical, small-molecule microarray, Alexa647-labelled CAII (AID 1122). To be noted: CAII-A647 binding fluorescence, higher = more signal.
The nature of assay [15]: COS7 lysate on small-molecule microarray, probe aHis, 635 nm (AID 1123).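 Also: z-score combines 667nm fluorescence intensity with signal-to-noise per printed compound spot.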 To be noted: COS7 cell lysate, fluorescence, higher = more signal.
The nature of assay [16]: compound binding in COS7 lysate, probe aLAP1, primary screen, cell lysate, small-molecule microarray (AID 1124).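 Also: lysate comes from COS7 cells expressing LAP1 and is applied at 0.3 µg/mL; score merges spot fluorescence near 667 nm with signal-to-noise over triplicate slides.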 To be noted: probe aLAP1, fluorescence, higher = more signal.
The test system of the next assay is Sam68 (KHDRBS1). The assay can be described thus: Sam68 small-molecule binders, primary screen, biochemical, small-molecule microarray, 635 nm fluorescence (AID 1125).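 Also: score merges 667 nm channel intensity with signal to noise over triplicate slides.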 To be noted: small-molecule microarray binding, higher = more signal.
Assay [17] has as its system Chordin-like protein 2 (CHRDL2). The assay can be described thus: CHRDL2 small-molecule binders, primary screen, biochemical, small-molecule microarray, 635 nm fluorescence (AID 1126).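 Also: printed compound slides probed with Chrdl2 protein at 4 µg/mL for 1 h at 4 C; score merges 667 nm emission intensity with signal to noise over three replicate slides.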 To be noted: small-molecule microarray binding, fluorescence 635 nm; higher = more signal.
The target in assay [18] is Concanavalin-A (Canavalia ensiformis) (UniProt P02866). Kind of assay: ConA small-molecule binders, primary screen, artefact control for SMM control protein annotation, biochemical, small-molecule microarray, Alexa647 label, 635 nm (AID 1127).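 Also: z combines 667 nm emission intensity with signal-to-noise across three replicate slides.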 To be noted: ConA-A647 binding fluorescence, higher = more signal.
Chain of Concanavalin-A (Canavalia ensiformis) (P02866 whole entry, looked up): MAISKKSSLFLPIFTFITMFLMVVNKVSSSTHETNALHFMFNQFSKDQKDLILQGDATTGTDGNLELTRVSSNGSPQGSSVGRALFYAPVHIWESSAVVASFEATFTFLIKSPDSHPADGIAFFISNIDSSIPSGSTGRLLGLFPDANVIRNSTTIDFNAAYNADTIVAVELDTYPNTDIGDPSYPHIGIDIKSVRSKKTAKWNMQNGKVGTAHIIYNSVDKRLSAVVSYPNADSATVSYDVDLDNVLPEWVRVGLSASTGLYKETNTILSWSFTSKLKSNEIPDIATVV

Active and inactive are the calls of the source.

Chain of Alpha-bungarotoxin (Bungarus multicinctus) (P60615 whole entry, looked up): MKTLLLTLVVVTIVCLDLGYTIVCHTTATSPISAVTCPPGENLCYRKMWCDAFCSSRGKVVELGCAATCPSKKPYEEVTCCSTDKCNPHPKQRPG
Chain of Albumin (Bos taurus) (P02769 whole entry, looked up): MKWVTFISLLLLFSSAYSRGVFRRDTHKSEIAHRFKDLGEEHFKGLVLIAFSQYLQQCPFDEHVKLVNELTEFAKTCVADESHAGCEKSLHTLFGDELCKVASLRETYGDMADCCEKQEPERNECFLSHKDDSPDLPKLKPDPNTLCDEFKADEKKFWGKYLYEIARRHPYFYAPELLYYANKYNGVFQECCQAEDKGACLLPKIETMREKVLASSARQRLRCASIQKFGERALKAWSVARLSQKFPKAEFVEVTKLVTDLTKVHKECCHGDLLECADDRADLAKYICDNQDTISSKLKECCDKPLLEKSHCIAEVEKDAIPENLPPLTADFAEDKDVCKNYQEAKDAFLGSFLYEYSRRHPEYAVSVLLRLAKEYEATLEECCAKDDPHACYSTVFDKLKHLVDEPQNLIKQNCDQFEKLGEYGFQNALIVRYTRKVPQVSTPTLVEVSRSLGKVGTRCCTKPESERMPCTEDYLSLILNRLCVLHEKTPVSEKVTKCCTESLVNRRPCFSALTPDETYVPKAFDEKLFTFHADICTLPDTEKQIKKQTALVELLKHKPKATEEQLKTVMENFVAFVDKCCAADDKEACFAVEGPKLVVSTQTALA

With `COCCCNC(=O)[C@@]1(Sc2ccc(C)cc2)CC(=O)N(Cc2ccccc2Cl)[C@@H]1c1ccc(CO)cc1I`, the composite z-score is -0.747 in assay [1]; -1.6 in assay [3]; -0.434 in assay [4]; 0.717 in assay [5]; -0.28 in assay [6]; 0.0115 in [7]. In addition, the composite z-score in [8] was -0.323; in assay [9], -1.36; in assay [10] it was -0.659; with Albumin (Bos taurus) it was 0.7; in assay [12] it was -0.145; in assay [13] it was -0.178. Further, the composite z-score in [14] was 0.809; in assay [15] it was 0.658; in assay [16], -0.47; in the assay with Sam68 (KHDRBS1), -1.22; in [17], -1.05; in assay [18], -0.556. The same compound came in with a z-score in assay [2] of -1.94. The composite Z-score in [11] is -0.0202 (inactive).

Regarding `CN1C(=O)C2C=CC(C(O)c3cc(C(F)(F)F)cc(C(F)(F)F)c3)N(NC(=O)OC(C)(C)C)C2C1=O` (stereo not given), the composite z-score in assay [1] is 1.38; in assay [3], 0.106; in assay [4] it was 2.45; in assay [5] it was 0.666; in assay [6] it was -0.0607; in assay [7], -0.0626. In addition, the composite z-score in assay [8] came out at 2.04; in [9] it was 1.48; in [10], 1.23; in the assay with Albumin (Bos taurus), 1.04; in assay [12], 0.465; in assay [13], 0.0753. The composite z-score was 0.604 in [14]; 2.87 in [15]; 0.403 in assay [16]; 1.3 with Sam68 (KHDRBS1); -1.08 in [17]; 1.17 in assay [18]. In assay [2], this compound had a z-score of -1.24. The composite Z-score in assay [11] is 0.622 (inactive).

`COCCOC(=O)N1C(=O)[C@@]2(c3cc(C#CCC(C(=O)OC)C(=O)OC)ccc31)[C@H](C(=O)NC[C@H](O)c1ccccc1)[C@H]1C(=O)O[C@H](c3ccccc3)[C@H](c3ccccc3)N1[C@@H]2c1ccc(O)cc1`: the composite z-score in assay [1] is 1.37; in assay [3] it was 0.102; in [4], 1.65; in [5] it was 0.247; in assay [6] it was -0.0194; in assay [7], -0.0146. Also, the composite z-score was -0.038 in assay [8]; 1.37 in assay [9]; 0.195 in [10]; 0.661 in the assay with Albumin (Bos taurus); -0.0014 in assay [12]; -0.0974 in assay [13]. For the same compound, the composite z-score in assay [14] was 0.614; in assay [15], 1.67; in assay [16] it was 0.243; in the assay with Sam68 (KHDRBS1), 0.378; in assay [17], -0.769; in assay [18], 0.708. Moreover, the z-score in [2] is -0.545. Besides, in [11], the composite Z-score is -0.0756 (inactive).

In the case of `O=C(CS)NCCCCCCNC(=O)[C@@H]1C[C@@H]2C(=O)NCC(=O)N2[C@@H]1c1ccc(O)cc1`, the composite z-score in assay [1] is -1.1; in [3], -0.601; in assay [4], 1.16; in assay [5], 0.754; in assay [6] it was -0.239; in assay [7], -0.0035. Moreover, the composite z-score in assay [8] is 0.0595; in assay [9], -0.549; in assay [10] it was -1.04; in the assay with Albumin (Bos taurus), 0.166; in assay [12] it was -0.397; in assay [13], -0.183. Moreover, the composite z-score is 0.68 in [14]; 2.94 in assay [15]; -0.136 in assay [16]; -0.477 in the assay with Sam68 (KHDRBS1); -0.134 in assay [17]; -0.434 in assay [18]. In assay [2], this compound displayed a z-score of 0.394. For the same compound, the composite Z-score in assay [11] was 0.549 (inactive).

Turning to `C=C[C@H](C)[C@H](OC(=O)Nc1ccc(OC)cc1)c1ccc(OCCO)cc1`, the composite z-score in [1] was -0.562; in assay [3] it was -2.08; in assay [4] it was -1.39; in [5] it was -0.0296; in assay [6], -0.222; in assay [7], -0.0553. Moreover, the composite z-score in assay [8] was -0.142; in [9], -0.18; in [10], -1.79; with Albumin (Bos taurus), -0.381; in assay [12], -0.279; in assay [13], -0.209. Also, the composite z-score in [14] is 0.464; in assay [15] it was 0.718; in assay [16], 0.434; in the assay on Sam68 (KHDRBS1) it was -0.321; in [17], -1.18; in [18], -1.35. Besides, the z-score in assay [2] turned out to be 0.0055. Moreover, the composite Z-score in assay [11] was 0.838 (inactive).
